Experimental data as given in the supplement of paper PMC10849652.
About 8,800 targets were measured; listed, in parts, are those with a hit and a random draw of the rest. About 0.5% of all pairs of compound and target were hits. Values without a mark were called inactive.

Columns and labels:
Test in all cases: log2 fold change, soluble protein after heating vs DMSO (PISA); higher = thermal stabilisation; K562 lysate, 10 uM; active = over 0.2 and 3.5 SD of the protein, either way, in both replicates (recomputed)
[1] = compound: CN1CC[C@H](c2c(O)cc(O)c3c(=O)cc(-c4ccccc4Cl)oc23)[C@H](O)C1 [alvocidib]
Method in brief: (§1)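 Quantification was by TMTpro 16plex LC-MS/MS with equalised channel sums, applied to the supernatant after 21,000xg for 90 min. Samples were crude K562 extract at 1 mg/mL protein in PBS pH 7.4 with 1 mM MgCl2, treated with 10 μM compound for 30 min, heated for 3 min across 48°C-58°C, pooled and brought to 0.5% NP-40 at 4°C. Values are log-two fold changes in thermal stability relative to solvent controls, from duplicates.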

[2] = compound: CN1CCc2c(c3ccccc3n2Cc2ccc(C(=O)NO)cc2)C1 [Tubastatin A]
Method in brief: as §1

[3] = compound: CNC(=O)C1=CC=CC=C1NC2=NC(=NC=C2Cl)NC3=C(C=C(C=C3)N4CCOCC4)OC
Method in brief: as §1

[4] = compound: CNc1nc(-c2ccc3c(N)n[nH]c3c2)cc(N2C[C@@H](C(=O)NC3CCCCC3)CC[C@H]2C)n1
Method in brief: as §1

[5] = compound: COC(=O)N[C@@H](C)CNc1nccc(-c2cn(C(C)C)nc2-c2cc(Cl)cc(NS(C)(=O)=O)c2F)n1 [encorafenib]
Method in brief: as §1

[6] = compound: COC(=O)[C@H](CCSC)NC(=O)C1=C(C=C(C=C1)NC[C@H](CS)N)C2=CC=CC=C2
Method in brief: as §1

[7] = compound: COc1cc(Nc2ncc3c(n2)-c2ccc(Cl)cc2C(c2c(F)cccc2OC)=NC3)ccc1C(=O)O [alisertib]
Method in brief: as §1

[8] = compound: COc1cc2nc(-c3cc(F)ccc3O)nc(N[C@@H]3CNC[C@H]3C(C)(C)O)c2cc1OC
Method in brief: as §1

[9] = compound: COc1cc2ncnc(Nc3ccc(F)c(Cl)c3)c2cc1OCCCN1CCOCC1 [gefitinib]
Method in brief: as §1

[10] = compound: CS(=O)(=O)CCNCc1ccc(-c2ccc3ncnc(Nc4ccc(OCc5cccc(F)c5)c(Cl)c4)c3c2)o1 [lapatinib]
Method in brief: as §1

[11] = compound: CS(=O)(=O)N1CCN(Cc2cc3nc(-c4cccc5[nH]ncc45)nc(N4CCOCC4)c3s2)CC1 [pictilisib]
Method in brief: as §1

[12] = compound: C[C@@H](Oc1cc(-c2cnn(C3CCNCC3)c2)cnc1N)c1c(Cl)ccc(F)c1Cl [crizotinib]
Method in brief: as §1

[13] = compound: C[C@H](C1=CC=C(C=C1)C(=O)NC2=C3C=CNC3=NC=C2)N
Method in brief: as §1

[14] = compound: C[C@H](Nc1ncnc2nc[nH]c12)c1cc2cccc(Cl)c2c(=O)n1-c1ccccc1 [duvelisib]
Method in brief: as §1

[15] = compound: Cc1cc(Nc2cc(CN3CCOCC3)c3nc(C)c(Cc4ccc(Cl)cc4F)n3n2)n[nH]1 [gandotinib]
Method in brief: as §1

[16] = compound: Cc1cc(Nc2cc(N3CCN(C)CC3)nc(Sc3ccc(NC(=O)C4CC4)cc3)n2)n[nH]1 [tozasertib]
Method in brief: as §1

[17] = compound: Cc1ccc(-n2nc(C(C)(C)C)cc2NC(=O)Nc2ccc(OCCN3CCOCC3)c3ccccc23)cc1 [doramapimod]
Method in brief: as §1

[18] = compound: Cc1ccc(NC(=O)c2ccc(CN3CC[C@H](N(C)C)C3)c(C(F)(F)F)c2)cc1Nc1nccc(-c2cncnc2)n1 [bafetinib]
Method in brief: as §1

[19] = compound: Cc1cccc(CC(=O)N2CCc3c2ccc(-c2cn(C)c4ncnc(N)c24)c3F)n1
Method in brief: as §1

[20] = compound: CNC(=O)c1ccc(Nc2ncc(C(F)(F)F)c(NCc3nccnc3N(C)S(C)(=O)=O)n2)cc1 [defactinib]
Method in brief: as §1

UniProt Q13163, sequence (Q13163 whole entry, looked up): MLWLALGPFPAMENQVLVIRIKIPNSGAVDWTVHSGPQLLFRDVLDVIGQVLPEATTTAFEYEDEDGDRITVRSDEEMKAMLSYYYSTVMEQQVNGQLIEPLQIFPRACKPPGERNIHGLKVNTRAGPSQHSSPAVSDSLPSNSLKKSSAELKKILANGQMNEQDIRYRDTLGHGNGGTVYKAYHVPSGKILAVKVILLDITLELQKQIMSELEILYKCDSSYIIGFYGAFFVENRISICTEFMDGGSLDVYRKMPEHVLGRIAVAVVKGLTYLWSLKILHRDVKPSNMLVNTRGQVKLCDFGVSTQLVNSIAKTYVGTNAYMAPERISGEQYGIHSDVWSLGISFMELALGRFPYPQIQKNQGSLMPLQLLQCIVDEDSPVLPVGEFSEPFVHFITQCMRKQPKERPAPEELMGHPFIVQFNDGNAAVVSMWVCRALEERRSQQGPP
UniProt Q00987, sequence (Q00987 whole entry, looked up): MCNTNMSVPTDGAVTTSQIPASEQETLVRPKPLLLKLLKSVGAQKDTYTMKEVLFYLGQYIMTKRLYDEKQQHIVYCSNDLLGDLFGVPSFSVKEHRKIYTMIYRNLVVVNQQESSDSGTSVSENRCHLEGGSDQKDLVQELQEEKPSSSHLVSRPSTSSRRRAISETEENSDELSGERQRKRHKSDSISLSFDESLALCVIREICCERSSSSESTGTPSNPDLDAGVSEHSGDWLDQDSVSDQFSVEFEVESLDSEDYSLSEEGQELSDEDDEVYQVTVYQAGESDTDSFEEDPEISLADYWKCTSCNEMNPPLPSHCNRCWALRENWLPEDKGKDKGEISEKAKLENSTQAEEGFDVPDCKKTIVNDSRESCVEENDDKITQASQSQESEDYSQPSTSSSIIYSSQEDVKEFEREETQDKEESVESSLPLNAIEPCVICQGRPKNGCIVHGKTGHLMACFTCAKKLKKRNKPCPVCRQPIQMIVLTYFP
UniProt Q71SY5, sequence (Q71SY5 whole entry, looked up): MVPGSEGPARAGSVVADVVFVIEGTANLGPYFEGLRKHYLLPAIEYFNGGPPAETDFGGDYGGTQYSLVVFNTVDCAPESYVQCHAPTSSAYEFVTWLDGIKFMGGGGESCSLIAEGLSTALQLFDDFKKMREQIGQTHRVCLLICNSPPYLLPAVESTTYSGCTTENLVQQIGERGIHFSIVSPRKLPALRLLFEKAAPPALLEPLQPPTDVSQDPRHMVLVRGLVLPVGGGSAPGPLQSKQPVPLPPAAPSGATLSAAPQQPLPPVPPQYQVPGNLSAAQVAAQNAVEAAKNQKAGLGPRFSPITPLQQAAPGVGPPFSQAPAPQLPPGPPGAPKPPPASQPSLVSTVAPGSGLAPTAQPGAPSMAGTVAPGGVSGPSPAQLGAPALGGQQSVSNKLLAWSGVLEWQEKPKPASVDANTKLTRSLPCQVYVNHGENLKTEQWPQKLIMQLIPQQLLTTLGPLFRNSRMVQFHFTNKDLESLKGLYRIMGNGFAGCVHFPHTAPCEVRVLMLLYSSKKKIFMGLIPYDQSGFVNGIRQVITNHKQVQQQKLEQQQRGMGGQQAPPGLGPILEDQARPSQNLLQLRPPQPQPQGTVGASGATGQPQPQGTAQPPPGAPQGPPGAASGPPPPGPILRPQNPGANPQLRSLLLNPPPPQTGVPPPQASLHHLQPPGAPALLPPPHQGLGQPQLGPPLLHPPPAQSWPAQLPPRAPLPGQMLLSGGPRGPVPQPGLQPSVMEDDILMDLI
UniProt Q9Y250, sequence (Q9Y250 whole entry, looked up): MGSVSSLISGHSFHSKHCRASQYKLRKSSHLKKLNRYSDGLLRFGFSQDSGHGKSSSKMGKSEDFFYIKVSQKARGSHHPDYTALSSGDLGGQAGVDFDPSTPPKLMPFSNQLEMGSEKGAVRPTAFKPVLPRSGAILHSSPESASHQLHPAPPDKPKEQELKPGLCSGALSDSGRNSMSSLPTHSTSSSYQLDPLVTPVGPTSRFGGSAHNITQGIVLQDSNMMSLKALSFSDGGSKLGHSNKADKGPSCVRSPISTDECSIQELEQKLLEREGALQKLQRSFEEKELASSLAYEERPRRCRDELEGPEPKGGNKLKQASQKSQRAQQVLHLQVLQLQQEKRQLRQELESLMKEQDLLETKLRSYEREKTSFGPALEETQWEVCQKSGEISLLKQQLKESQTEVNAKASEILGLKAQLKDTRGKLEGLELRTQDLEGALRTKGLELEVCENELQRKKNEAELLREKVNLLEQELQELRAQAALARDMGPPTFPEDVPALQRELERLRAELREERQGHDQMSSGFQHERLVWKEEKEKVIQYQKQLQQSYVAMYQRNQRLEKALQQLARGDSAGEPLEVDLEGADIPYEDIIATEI
UniProt Q9Y4F3, sequence (Q9Y4F3 whole entry, looked up): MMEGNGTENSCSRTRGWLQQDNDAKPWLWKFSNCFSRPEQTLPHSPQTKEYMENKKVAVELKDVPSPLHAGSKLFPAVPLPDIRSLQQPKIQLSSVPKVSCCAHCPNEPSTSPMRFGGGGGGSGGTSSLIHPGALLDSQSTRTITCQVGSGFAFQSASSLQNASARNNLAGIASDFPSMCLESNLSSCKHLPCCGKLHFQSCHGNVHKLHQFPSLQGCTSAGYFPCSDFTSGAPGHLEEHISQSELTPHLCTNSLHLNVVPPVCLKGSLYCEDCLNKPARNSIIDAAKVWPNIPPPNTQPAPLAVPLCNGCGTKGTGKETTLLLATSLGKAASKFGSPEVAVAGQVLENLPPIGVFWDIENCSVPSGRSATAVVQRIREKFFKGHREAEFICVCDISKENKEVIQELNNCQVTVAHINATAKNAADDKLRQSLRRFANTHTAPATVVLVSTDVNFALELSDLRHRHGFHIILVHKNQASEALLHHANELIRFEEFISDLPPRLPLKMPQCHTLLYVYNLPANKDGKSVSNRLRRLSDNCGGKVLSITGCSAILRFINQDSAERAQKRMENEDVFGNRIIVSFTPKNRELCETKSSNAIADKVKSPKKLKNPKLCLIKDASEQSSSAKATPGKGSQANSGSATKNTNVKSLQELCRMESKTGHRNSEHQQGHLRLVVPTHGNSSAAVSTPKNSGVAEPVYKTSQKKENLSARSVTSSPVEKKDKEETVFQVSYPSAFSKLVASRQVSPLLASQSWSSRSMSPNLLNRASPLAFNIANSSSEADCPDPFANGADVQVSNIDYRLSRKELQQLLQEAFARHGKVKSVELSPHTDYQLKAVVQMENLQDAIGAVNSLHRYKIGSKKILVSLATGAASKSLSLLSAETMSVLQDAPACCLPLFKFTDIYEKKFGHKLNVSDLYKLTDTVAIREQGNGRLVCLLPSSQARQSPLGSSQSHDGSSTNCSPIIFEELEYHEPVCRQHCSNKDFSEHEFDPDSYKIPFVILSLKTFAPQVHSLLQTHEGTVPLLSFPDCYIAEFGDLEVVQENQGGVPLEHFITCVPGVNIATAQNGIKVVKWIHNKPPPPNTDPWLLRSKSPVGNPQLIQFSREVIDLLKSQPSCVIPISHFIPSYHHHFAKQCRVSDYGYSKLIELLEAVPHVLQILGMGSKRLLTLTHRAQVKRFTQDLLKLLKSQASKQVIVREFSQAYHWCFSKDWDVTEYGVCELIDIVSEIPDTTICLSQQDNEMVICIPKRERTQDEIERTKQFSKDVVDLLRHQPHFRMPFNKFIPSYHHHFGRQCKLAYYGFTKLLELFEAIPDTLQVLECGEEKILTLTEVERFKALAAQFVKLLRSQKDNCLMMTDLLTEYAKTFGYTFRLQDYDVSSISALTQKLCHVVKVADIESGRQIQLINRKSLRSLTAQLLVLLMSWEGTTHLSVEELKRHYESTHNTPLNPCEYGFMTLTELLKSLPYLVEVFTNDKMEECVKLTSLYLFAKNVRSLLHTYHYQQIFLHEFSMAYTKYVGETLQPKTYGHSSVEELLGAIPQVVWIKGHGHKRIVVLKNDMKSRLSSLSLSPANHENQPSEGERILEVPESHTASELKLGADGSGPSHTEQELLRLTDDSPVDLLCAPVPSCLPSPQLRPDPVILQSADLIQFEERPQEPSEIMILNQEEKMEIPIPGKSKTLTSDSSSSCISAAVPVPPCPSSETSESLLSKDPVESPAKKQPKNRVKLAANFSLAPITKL
UniProt Q9Y4W2, sequence (Q9Y4W2 whole entry, looked up): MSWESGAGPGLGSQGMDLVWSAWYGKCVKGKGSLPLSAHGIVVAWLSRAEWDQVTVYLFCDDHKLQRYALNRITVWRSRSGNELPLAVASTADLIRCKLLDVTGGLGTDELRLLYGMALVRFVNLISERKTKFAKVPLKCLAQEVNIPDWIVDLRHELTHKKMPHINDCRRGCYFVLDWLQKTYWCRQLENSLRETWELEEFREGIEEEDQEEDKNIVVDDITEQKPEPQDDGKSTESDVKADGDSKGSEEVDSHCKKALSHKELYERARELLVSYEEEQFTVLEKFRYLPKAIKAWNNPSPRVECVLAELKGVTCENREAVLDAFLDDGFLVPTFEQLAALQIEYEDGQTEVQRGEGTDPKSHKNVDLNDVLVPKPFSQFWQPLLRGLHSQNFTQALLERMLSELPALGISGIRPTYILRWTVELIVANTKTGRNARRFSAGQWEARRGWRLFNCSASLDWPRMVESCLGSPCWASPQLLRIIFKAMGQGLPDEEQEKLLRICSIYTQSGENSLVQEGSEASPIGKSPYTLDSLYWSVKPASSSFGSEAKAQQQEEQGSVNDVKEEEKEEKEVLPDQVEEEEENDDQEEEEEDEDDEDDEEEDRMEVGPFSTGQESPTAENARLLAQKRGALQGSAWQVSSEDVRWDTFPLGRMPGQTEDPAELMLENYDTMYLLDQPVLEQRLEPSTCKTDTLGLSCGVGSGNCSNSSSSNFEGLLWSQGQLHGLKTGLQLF

Row | Target | log2 fold change [1] | log2 fold change [2] | log2 fold change [3] | log2 fold change [4] | log2 fold change [5] | log2 fold change [6] | log2 fold change [7] | log2 fold change [8] | log2 fold change [9] | log2 fold change [10] | log2 fold change [11] | log2 fold change [12] | log2 fold change [13] | log2 fold change [14] | log2 fold change [15] | log2 fold change [16] | log2 fold change [17] | log2 fold change [18] | log2 fold change [19] | log2 fold change [20]
1 | MRPL30 isoform 2 (UniProt Q8TCC3) | 0.419 (active) | 0.034 | -0.003 | -0.002 | -0.049 | -0.034 | -0.033 | -0.003 | -0.013 | 0.03 | -0.029 | -0.094 | 0.746 (active) | 0.068 | -0.373 (active) | 0.158 | 0.013 | 0.043 | -0.458 (active) | –
2 | MICU1 isoform 3 (UniProt Q9BPX6) | 0.092 | -0.065 | 0 | -0.061 | -0.037 | -0.05 | -0.025 | -0.063 | 0.023 | -0.052 | -0.053 | -0.107 | 0.253 (active) | -0.007 | -0.408 (active) | 0.049 | -0.008 | -0.077 | -0.209 | 0.026
3 | KIF26A (UniProt Q9ULI4) | 0.022 | 0.566 (active) | -0.149 | -0.021 | -0.052 | 0.035 | 0.004 | – | 0.056 | – | 0.039 | 0.013 | -0.065 | -0.017 | 0.003 | 0.086 | -0.002 | -0.055 | 0.002 | -0.105
4 | KMT2A isoform 3 (UniProt Q03164) | -0.073 | 0.011 | -0.07 | -0.069 | -0.118 | -0.037 | -0.371 | 0.061 | -0.172 | -0.07 | -0.102 | -0.033 | 0.091 | 0.013 | 0.013 | 0.148 | 0.026 | -0.41 | 0.069 | -0.054
5 | KRR1 (UniProt Q13601) | 0.028 | -0.033 | -0.054 | -0.005 | 0.092 | 0.023 | 0.032 | 0.046 | -0.014 | -0.039 | 0.03 | -0.228 | 0.05 | -0.037 | -0.097 | -0.038 | 0.127 | -0.039 | 0.002 | 0.01
6 | MAPK14 (UniProt Q16539) | 0.007 | -0.203 | 0.38 | -0.043 | 0.488 | 0.314 | -0.144 | 0.011 | 0.295 | -0.047 | -0.004 | -0.094 | -0.034 | -0.026 | -0.037 | 0.009 | – | 1.03 (active) | 0.015 | -0.053
7 | MDM2 isoform 11 (UniProt Q00987) | -0.127 | 0.15 | 0.041 | – | – | – | – | – | – | – | -0.003 | 0.014 | -0.004 | – | 0.044 | – | 0.009 | 0.054 | -0.158 | 0.158
8 | MAST2 (UniProt Q6P0Q8) | -0.096 | -0.06 | 0.219 | -0.009 | 0.114 | 0.078 | – | -0.002 | – | 0.012 | 0.161 | -0.004 | -0.171 | -0.065 | -0.07 | 0.148 | -0.034 | -0.289 | -0.092 | -0.009
9 | KIF21A isoform 5 (UniProt Q7Z4S6) | 0.106 | -0.066 | 0.022 | 0.008 | -0.016 | 0.09 | -0.033 | -0.002 | -0.012 | -0.014 | -0.018 | -0.021 | 0.157 | -0.032 | -0.077 | 0.005 | 0.019 | -0.019 | -0.062 | 0.007
10 | LZTS1 (UniProt Q9Y250) | 0.054 | 0.326 | -0.037 | 0.709 | -0.071 | 0.001 | -0.022 | 0.129 | -0.08 | -0.136 | -0.222 | -0.821 | -0.233 | 0.308 | -0.137 | -0.1 | 0.177 | -0.268 | 0.083 | -0.101
11 | MARF1 (UniProt Q9Y4F3) | -0.024 | -0.194 | 0.024 | -0.021 | 0.053 | 0.086 | -0.056 | – | 0.02 | – | -0.212 | -0.021 | 0.035 | -0.002 | -0.1 | -0.032 | -0.004 | -0.012 | 0.095 | -0.157
12 | LAS1L (UniProt Q9Y4W2) | -0.015 | -0.127 | -0.024 | 0.016 | -0.04 | 0.06 | -0.011 | 0.01 | -0.013 | -0.004 | -0.033 | -0.05 | -0.051 | -0.003 | 0.017 | 0.043 | 0.011 | -0.004 | 0.233 (active) | -0.02
13 | MED25 isoform 3 (UniProt Q71SY5) | 0 | 0.056 | -0.033 | -0.022 | -0.123 | 0.005 | 0.125 | 0.01 | -0.029 | 0.018 | -0.05 | -0.05 | 0.053 | 0.063 | -0.095 | -0.109 | -0.042 | -0.023 | -0.052 | –
14 | MAP2K5 (UniProt Q13163) | 0.067 | -0.033 | 0.086 | 0.329 | 0.149 | -0.15 | -0.016 | 0.054 | 0.155 | 0.038 | -0.021 | -0.109 | 0.013 | 0.152 | -0.089 | – | -0.017 | -0.436 | 0.105 | -0.026
15 | MICB, A0A140T979 | 0.01 | -0.005 | -0.09 | 0.084 | -0.027 | -0.506 (active) | -0.043 | 0.804 (active) | -0.012 | -0.169 | -0.074 | -0.067 | -0.042 | 0.052 | 0.011 | -0.177 | -0.003 | -0.001 | 0.027 | 0.021
16 | MAPK14 isoform 2 (UniProt Q16539) | 0.154 | -0.121 | 0.299 | -0.041 | 0.454 | 0.257 | -0.065 | -0.004 | 0.144 | -0.008 | -0.054 | -0.028 | 0.222 | -0.026 | -0.086 | 0.001 | – | 0.765 | -0.122 | 0.01
